test system: HepG2; experiment: GSK_TCMDC: Percent inhibition of human HepG2 cell line. Test compounds present at 10uM.; type: functional

Row | Compound | Inhibition
1 | CNCCNCc1ccc(-c2ccc(-c3nc4ccccc4[nH]3)s2)cc1.O=C(O)C(F)(F)F | 11%
2 | Cc1cccc2[nH]cc(C3CCN(CCC4CCN(C(=O)/C=C/c5ccc(Cl)c(Cl)c5)CC4)CC3)c12 | 13%
3 | CN(C)CCOc1cc(NC(=O)Nc2ccc(-c3ccncc3)c(Cl)c2)ccc1I | 43%
4 | CCCCCOc1ccc(N2C(N)=NC(N)=NC2(C)C)cc1.Cl | 24%
5 | COc1ccc(CCC(C)N2CC(N)C(c3cn(C)c4cnccc34)C2)cc1.Cl (configuration not stated) | 5%
6 | CC(C)CCN1CCC(Oc2ccc(NC(=O)c3ccc(F)cc3)cc2Cl)CC1.O=C(O)C(F)(F)F | 33%
7 | CC(=O)c1c(Nc2c(C)cc(C)cc2C)oc(C)cc1=O | 7%
8 | Cl.N#Cc1ccc2c(c1)CCN(CCC1CCC(NC(=O)/C=C/c3ccc(Cl)c(Cl)c3)CC1)CC2 (configuration not stated) | 31%
9 | Clc1nc(Cl)c2c(ccn2Cc2ccccc2)n1 | 0%
10 | O=C(Nc1cccc(CN2CCCN(Cc3cccc(F)c3)CC2)c1)c1ccc(Cl)c(Cl)c1.O=C(O)C(F)(F)F | 28%
11 | O=C(NCCNc1ccnc2cc(Cl)ccc12)c1ccccc1F | 30%
12 | O=C(Nc1cccc(CN2CCN(C(=O)c3cccs3)CC2)c1)c1cccs1.O=C(O)C(F)(F)F | 0%

From ChEMBL document CHEMBL1157539, “Thousands of chemical starting points for antimalarial lead identification” (Nature, 2010)
